This passage reports inhibition results from PubChem BioAssay AID1220 (Sanford-Burnham Center for Chemical Genomics, 2008).

The term inhibition denotes the relative decrease from the control value, in per cent.

Structures are written as SMILES. About 1,300 (0.68%) of roughly 190,000 compounds were called active. What follows is part of a selection rich in actives, with near analogues and random picks from the rest. A number with no mark means an inactive call. No stated cut-off is given here; in the data, active means inhibition above about 50%; inactive means the rest.

The target in this assay is Mannose-6-phosphate isomerase (Homo sapiens) (UniProt P34949). Kind of assay: MPI inhibition at elevated mannose 6-phosphate – biochemical, fluorescence intensity, high mannose 6-phosphate, primary screen (AID 1220). To be noted: recombinant PMI enzyme, coupled fluorescence intensity; at 20 µM; hits give high values.
Mannose-6-phosphate isomerase (Homo sapiens), sequence (P34949 whole entry, looked up): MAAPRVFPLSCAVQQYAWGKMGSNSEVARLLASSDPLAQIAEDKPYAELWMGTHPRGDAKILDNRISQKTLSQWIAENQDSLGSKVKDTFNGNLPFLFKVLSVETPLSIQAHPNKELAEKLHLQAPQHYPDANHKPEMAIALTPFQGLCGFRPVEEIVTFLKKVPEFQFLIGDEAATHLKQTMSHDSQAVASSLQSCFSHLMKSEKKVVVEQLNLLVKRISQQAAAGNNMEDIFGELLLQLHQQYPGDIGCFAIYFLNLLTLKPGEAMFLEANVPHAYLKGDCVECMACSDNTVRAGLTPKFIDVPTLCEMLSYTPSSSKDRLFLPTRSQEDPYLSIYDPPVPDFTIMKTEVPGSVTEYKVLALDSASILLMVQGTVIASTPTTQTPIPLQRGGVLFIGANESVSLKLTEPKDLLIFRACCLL
For the compound `Cc1ccc(S(=O)(=O)N2CCN(S(=O)(=O)N3CCCCC3)CC2)cc1`, the inhibition was 10.1%.
As for `O=C(C1CCN(c2nc3nonc3nc2N2CCCCC2)CC1)N1CCOCC1`, the inhibition was 14.3%.
Turning to `COc1ccc(NC2=C(Cl)C(=O)N(CCc3ccccc3)C2=O)cc1`, the inhibition is 4.8%.
Take `Cc1cccnc1CCNC(=O)CCc1nnc(CCc2ccccc2)o1`: the inhibition was 17.7%.
To `COc1ccc2nc(N=Nc3c(O)ccc4ccccc34)sc2c1` belongs 24.5%; to `CCN1C(=O)C2C(c3cccc(F)c3)NC(CC)(C(=O)OC)C2C1=O` (stereo not drawn), 2.1%.
To `CC1C(C#N)=C(N)OC2=C1C(=O)CC(c1ccccc1)C2` (stereo not drawn) belongs 10.5%; to `O=[N+]([O-])c1c(NCCCO)cc(N2CCN(Cc3ccc4c(c3)OCO4)CC2)c2nonc12`, 45.2%; to `CC1CCCN(C(C(=O)NC2CCCCC2)c2cc3c(cc2[N+](=O)[O-])OCO3)C1` (stereo not drawn), 41.4%.
The same measure for `O=C(O)CC1NC(=O)N(C2CCCCC2)C1=O` (stereo not drawn): -10%; for `COCc1nnc(NC(=O)c2ccccc2[N+](=O)[O-])s1`: -1.2%; for `O=C(CN1C(=O)NC2(CCCCCC2)C1=O)NC1CCCCCCC1`: -3.9%.
As for `O=C(OCC(=O)N1CCN(C(=O)c2ccco2)CC1)c1cc(-c2cccc(Br)c2)nc2ccccc12`, the inhibition is 9.6%.
To `COCCCNC(=O)c1c(N)n(-c2ccc(S(N)(=O)=O)cc2)c2nc3ccccc3nc12` belongs 38.7%; to `Cc1nc2ccc(NC(=S)NCCCO)cc2nc1C`, -2.9%; to `O=C(NCc1ccccc1)NC(O)C(Cl)(Cl)Cl` (stereo not drawn), 0.1%.
To `COc1cc(/C=C2\SC(c3ccc(C)cc3)=NC2=O)ccc1O` belongs 9.3%; to `O=C1NC(c2ccc(-c3ccccc3[N+](=O)[O-])o2)C(C(=O)c2ccccc2)C(O)(C(F)(F)F)N1` (stereo not drawn), 50.5% (active).
Regarding `O=C(NC1=NCCS1)c1ccccc1OCc1ccc(F)cc1`, the inhibition is 1.4%.
As for `CCCCN(CC)C(=O)Cc1ccc(Br)cc1`, the inhibition is 6.7%.
For `CN1C(=O)CC(Nc2cccc3cccc(N)c23)C1=O` (stereo not drawn), the inhibition is 49.7%.
The same measure for `COc1ccc(CC(=O)N2CCN(c3ccccn3)CC2)cc1`: 8.3%.
To `COc1ccc(C=Nc2ccc3[nH]ncc3c2)c(O)c1` belongs 59.8% (active).
Consider `NC(=O)CSc1nc2ccccc2nc1SCC(N)=O`, for which the inhibition was -6.6%.
The same measure for `Cc1ccsc1/C=N/NC(=O)c1cc(-c2ccncc2)nc2ccccc12`: -9.2%; for `CCn1c(C)c(C(C)=O)c(N2CCN(c3ccc(OC)cc3)CC2)nc1=S`: 50.3% (active); for `CCCCCCCSc1nnc(-c2ccccc2N)c(=O)[nH]1`: 13.6%.
On to `Cc1ccc(NC2=C/C(=N/S(=O)(=O)c3cccs3)c3ccccc3C2=O)cc1C`, for which the inhibition was 31.2%.
Take `Clc1cccc(-c2ccc(C=Nc3ccc(N4CCOCC4)cc3)o2)c1Cl`: the inhibition is 63.9% (active).
The same measure for `CCOC(=O)c1nn(-c2ccccc2)c(C(=O)OCC)c1N`: 10.9%; for `CCOC(=O)c1c(C)[nH]c2c1-c1ccccc1C(=O)C2=O`: 62.9% (active).
To `CCCCCCn1c(N)c(C#N)c2ccc([N+](=O)[O-])cc2c1=O` belongs 63.1% (active).
To `COc1ccc(OC)c(NC(=S)N2CCC(C(O)(c3ccccc3)c3ccccc3)CC2)c1` belongs 17.9%.
As to `CC(=O)NNc1cc(N2CCOCC2)nc(N2CCOCC2)n1`, the inhibition is 11.3%.
With `CCCC1CCC(=NNC(=O)OC(C)(C)C)CC1` (stereo not drawn), the inhibition was 2.1%.
The same measure for `Cc1nc(N2CCN(S(=O)(=O)c3cccc4nonc34)CC2)c2c3c(sc2n1)CCCC3`: 14.8%; for `CC1=C(C#N)c2nc(N)c(C#N)c(C)c2/C1=C\c1ccc(-c2ccccc2C(=O)O)o1`: 10.6%; for `Nn1cnnc1N/N=C/c1cc([N+](=O)[O-])c(Cl)cc1Cl`: -35.2%.
As to `CCN(CC)S(=O)(=O)c1ccc(C(=O)OCn2c(SC)nnc(C)c2=O)cc1`, the inhibition was 12.1%.
The same measure for `CNC(=S)Nc1cccc2[nH]ncc12`: 2.6%.
For the compound `CC(C)Cn1c(N)c(C(=O)NCC2CCCO2)c2nc3ccccc3nc21` (stereo not drawn), the inhibition is 59.5% (active).
Regarding `CCN(CC)c1ncnc2sc(C(=O)N3CCN(c4ccccc4)CC3)c(C)c12`, the inhibition is 6.5%.
Regarding `N#CC(C#N)=C1c2cc(S(N)(=O)=O)ccc2-c2ccc(S(N)(=O)=O)cc21`, the inhibition is 57.5% (active).
Take `N#C/C(=C/c1ccc(N2CCOCC2)o1)c1ccc(Br)cc1`: the inhibition was 50.4% (active).
To `COc1cccc(NC(=O)CSc2nc3c(c(=O)n2C)SC(C)C3)c1` (stereo not drawn) belongs 2.4%; to `CC(C)CNC(=O)COC(=O)c1cc(S(=O)(=O)N(C)C)ccc1N1CCCC1`, 4.7%.
To `Oc1ccc(/C=N/Nc2cc(N3CCCC3)nc(N3CCCC3)n2)cc1` belongs 58.7% (active); to `Cc1ccc(S(=O)(=O)CC2CSc3nc4ccccc4n32)cc1` (stereo not drawn), 9.4%; to `O=C1Nc2ccc(NS(=O)(=O)c3cccs3)c3cccc1c23`, 65.7% (active).
To `COc1ccccc1NC(=O)/C(C#N)=C/c1cc([N+](=O)[O-])ccc1N1CCCC1` belongs -6.4%.
As to `Fc1ccc(CNC(=S)NC2CCCCC2)cc1`, the inhibition was 8.4%.
The same measure for `CCOC(=O)c1c(-c2cccc([N+](=O)[O-])c2)csc1NC(=O)C1CCCCC1`: 24%; for `COc1ccc(C2C(C#N)=C(N)OC3=C2C(=O)CCC3)cc1OC` (stereo not drawn): -4%.
The same measure for `CCCc1nc(SCC(=O)c2ccc(OC)cc2)c2c(=O)n(C)c(=O)n(C)c2n1`: -2.5%; for `CC(=O)N1N=C(c2cccc([N+](=O)[O-])c2)OC1c1cccc(Br)c1` (stereo not drawn): 4.5%.
To `Cc1ccc2cccnc2c1N` belongs 70.5% (active); to `O=S(=O)(c1ccc(Cl)cc1)N1CCN(c2ccc(N3CCOCC3)nn2)CC1`, -2.7%.
Regarding `COc1ccc(-c2nnn(CC(=O)N(CCCN3CCOCC3)C(C(=O)NC3CCCC3)c3ccco3)n2)cc1` (stereo not drawn), the inhibition is 8.7%.
To `Cc1nc2ccc3[nH]snc3c2n1` belongs 2.6%.
As for `COc1ccc(C2=NN(C(=O)CSc3ncccn3)C(c3cccc(OC)c3OC)C2)cc1` (stereo not drawn), the inhibition was 0.9%.
To `COc1ccccc1CNC(=O)c1c(N)n(CCCN2CCOCC2)c2nc3ccccc3nc12` belongs 52.5% (active); to `Cc1ccccc1NCc1ccccc1O`, 1.6%.
Turning to `O=C(Cn1nc(C(F)(F)F)c2c1CCC2)N1CCN(c2ccccc2)CC1`, the inhibition was 9.9%.
For the compound `O=C(COC(=O)c1ccc(S(=O)(=O)NCc2ccco2)cc1)NCCC1=CCCCC1`, the inhibition is -19.9%.
Consider `O=C(Nc1cccc(NC(=O)c2cccs2)c1)c1cccnc1`, for which the inhibition was 50.8% (active).
To `OCc1ccccc1N=c1ssnc1Cl` belongs 43.7%; to `CCCCn1c(=O)[nH]c2nc3cc(N)ccc3nc2c1=O`, 52.5% (active); to `O=C(CSc1ccc(Cl)cc1)Nc1cccc(-c2nc3ncccc3o2)c1`, -3.6%.
For the compound `CC1(C)CC(=O)C(/C=N/c2ncccc2C(=O)O)=C(O)C1`, the inhibition is -18.7%.
To `COCCn1c(C)cc(C(=O)CSc2nc3ccccc3o2)c1C` belongs -1.7%; to `COc1ccccc1/C=C/C1=NC(=C\C=C/c2ccccc2)/C(=O)O1`, 0.5%; to `COc1cccc(C(=O)Oc2c(CN3CCOCC3)cc(Cl)c3cccnc23)c1`, 24%.
Consider `O=C(Cc1ccccc1)N/N=C/c1ccc(-c2ccc([N+](=O)[O-])cc2)o1`, for which the inhibition was 14.3%.
`CCC(C)(C(=O)NC1CCCCC1)N(Cc1cccs1)C(=O)c1ccccn1` (stereo not drawn): the inhibition was -2%.
As for `CCCn1c(O)c(CN2CCCCC2)c(C)c(C#N)c1=O`, the inhibition was 57.4% (active).
The same measure for `COc1ccc(CC(=O)Nc2ccccc2C(=O)N2CCOCC2)cc1`: 5.3%.
For the compound `Cc1nnc(N/N=C/c2ccc(-c3ccccc3F)o2)n1N`, the inhibition is 33.4%.
To `CCOC(=O)c1c2ccc(OCC(=O)N/N=C/c3ccc(Cl)cc3)cc2n2ccccc12` belongs 48.6%; to `COc1ccc(C(C)=O)c2c(O)cccc12`, 56.5% (active).
To `CCOc1ccccc1-c1nc(-c2ccc(NC(=O)Cc3ccc(OC)cc3)cc2)no1` belongs -5.8%; to `Cc1ccc(N=Cc2sc(O)c3ccccc23)c(C)c1`, 2.2%; to `CCOC(=O)Cc1csc(NC(=O)NC2(C(F)(F)F)Oc3cc(Cl)c(Cl)cc3O2)n1`, 54.7% (active).
As for `C#CCNC(=O)C1=C[C@@H](c2cn(C(C)=O)c3ccccc23)C[C@@H](OCCCCO)O1`, the inhibition was 22.9%.
The same measure for `COc1cccc(NCCC(=O)c2cccc([N+](=O)[O-])c2)c1`: 62.3% (active).
To `O=C(C1=C[C@H](c2ccc(C(F)(F)F)cc2)C[C@H](OCCCCO)O1)N1CCOCC1` belongs -0.7%.
On to `COC(=O)C1=C(C)NC(=O)NC1c1ccc([N+](=O)[O-])o1` (stereo not drawn), for which the inhibition was 10.9%.
The same measure for `O=C(NC1CC1)c1cc(Cl)ccc1[N+](=O)[O-]`: 12.7%; for `CC(C)CC(=O)O/N=C1\C(=O)N(Cc2ccc(Cl)cc2)c2ccc([N+](=O)[O-])cc21`: 22.3%.
`Cc1ccc2c(c1)NC(C(C)(C)C)CO2` (stereo not drawn): the inhibition is -5.8%.
In the case of `C=CCn1c(COc2ccccc2F)nnc1SCCN1C(=O)c2ccccc2C1=O`, the inhibition is 10.7%.
With `CN1C(=O)/C(=C/C=C2\SCCN2C)SC1=S`, the inhibition is 29.3%.
The same measure for `Cc1nn(-c2ccccc2)c(N2CCCC2)c1/C=N/NC(=O)c1ccccc1O`: -2.8%; for `COc1ccc(/C=N/Nc2cc(N3CCCC3)nc(N3CCCC3)n2)cc1`: 49%; for `CSc1sc(C)cc1C1C(C#N)=C(N)N(c2cccnc2)C2=C1C(=O)CCC2` (stereo not drawn): 13.3%.
Turning to `COc1ccc(CC(=O)OC(C)CN2CCOCC2)cc1` (stereo not drawn), the inhibition was -1.4%.
To `O=C(O)c1ccc(N2Cc3ccccc3C2)cc1O` belongs -70.5%; to `CCn1c(C)nc2cc(C(=O)N/N=C/c3ccccc3C)ccc21`, -6.4%.
As for `CCn1c(-c2ccccc2Cl)nn(CC(=O)Nc2cc(Cl)ccc2Cl)c1=S`, the inhibition is 4.7%.
